Assay: small molecules captured by biotinylated probe aFGF2 – biochemical, small-molecule microarray, fluorescence 635/667, stem cell growth factor project, primary screen (AID 1067);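 note: measures binding of biotinylated aFGF2 protein to printed compounds on slides; z-score merges feature fluorescence and signal-to-noise across triplicate slides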
Conditions: higher = more signal

Compound | composite z-score
COc1cc2c(cc1OC)CN(C(=O)[C@@H]1[C@H]3C(=O)O[C@H](c4ccccc4)[C@H](c4ccccc4)N3[C@H](c3ccc(OCCO)cc3)[C@@]13C(=O)Nc1ccc(C#CC4(O)CCCCCC4)cc13)CC2 | 0.0246
C=C(/C(=C/C[C@H](OC(C)=O)c1cccc(OCCO)c1)c1cnc2ccccc2c1)C(C)C | -0.108
OCCCC1=CC(c2ccc(CN3CCCC3)cc2)N(Cc2sc3ccccc3c2Cl)CC1 (stereo not given) | -0.221
CCOC(=O)C[C@H]1[C@H](OC(=O)c2ccccc2-c2ccccc2)[C@@H](NC(=O)C2CCCCC2)c2cc(OCCCO)ccc2N1C(=O)Cc1ccc(OC)cc1 | -0.0636
CN1C(=O)C2C=CC(C(O)c3cccc4ccccc34)N(N3CCCCC3)C2C1=O (stereo not given) | -0.0122
CC1=C([C@H](O)CCc2ccccc2)[C@H](CO)[C@@H]2C(=O)N(C)C(=O)[C@@H]2C1 | 0.411
O=C1O[C@@H](c2ccccc2)[C@@H](c2ccccc2)N2[C@@H](c3ccc(OCCO)cc3)[C@]3(C(=O)Nc4ccccc43)[C@@H](C(=O)O)[C@H]12 | -0.0336
C=C(/C(=C/C[C@@H](OC(C)=O)c1cccc(OCCO)c1)c1cc(C(=O)OC)ccc1OC)C(C)C | -0.0799
CCOC(=O)C[C@H]1[C@H](OC(=O)c2cc3ccccc3oc2=O)[C@@H](NC(=O)c2ccc(-c3ccccc3)cc2)c2cc(OCCCO)ccc2N1C(=O)c1ccc2ccccc2n1 | -0.0563
CC[C@H]1C2=C3C(CC[C@H]4C(OCc5ccc(F)cc5C(F)(F)F)OC[C@](C)([C@@H]34)N(C(=O)OC(C)(C)C)C2)C(COC)C1COC (stereo not given in full) | 0.0253
C=CCOC(=O)[C@H]1[C@@H]2C(=O)O[C@@H](c3ccccc3)[C@@H](c3ccccc3)N2[C@@H](c2ccc(OCCOC(=O)[C@H]3C[C@H]4C(=O)N[C@@H](CCCCNC(C)=O)C(=O)N4[C@H]3c3ccc(O)cc3)cc2)[C@]12C(=O)Nc1ccccc12 | -0.0736
[N-]=[N+]=Nc1ccccc1[C@@H]1OC(c2ccc(OCCCO)cc2)=N[C@]1(Cc1ccccc1)C(=O)NCC(O)CO (stereo not given in full) | 0.148
COc1ccc(C(O)C2C=CC3C(=O)N(c4ccccc4)C(=O)C3N2Nc2ccc([N+](=O)[O-])cc2)cc1 (stereo not given) | 0.25
O=C1OCC=C[C@H]2OC34C=CCN(Cn5nnc6ccccc65)C(=O)[C@H]3N(CCCO)C(=O)[C@@H]4[C@@H]12 (stereo not given in full) | -0.0015
CCC[C@@H]1C[C@@]1(CCC)[C@@H](NC(=O)OCc1ccccc1)c1ccc(-c2ccccc2)cc1 | 0.0572
CC(C)(C)OC(=O)CC[C@@]1(C(=O)NCc2ccccc2)N=C(c2ccc(OCCCO)cc2)O[C@@H]1c1ccccc1N=[N+]=[N-] | 0.246
COCCCNC(=O)[C@]1(CCS(=O)(=O)c2ccccc2)N=C(c2ccc(OCCCO)cc2)O[C@@H]1c1ccccc1CN=[N+]=[N-] | 0.418
C=C(COC)/C(=C/C[C@H](OC(=O)c1ccncc1)c1ccccc1OCCO)c1cnc2ccccc2c1 | -0.0524

Compound | composite z-score
O=C(NCC(F)(F)F)[C@@H]1c2ccccc2C(=O)N(Cc2cc(F)cc(C(F)(F)F)c2)[C@H]1c1ccc(CO)cc1 | -0.0996
Cc1ccccc1C(O)C1C=CC2C(=O)N(C)C(=O)C2N1N(c1ccccc1)c1ccccc1 (stereo not given) | 0.149
COCCOC(=O)N1C(=O)[C@@]2(c3cc(C#CC4=CCCCC4)ccc31)[C@H](C(N)=O)[C@H]1C(=O)O[C@H](c3ccccc3)[C@H](c3ccccc3)N1[C@@H]2c1ccccc1OCCO | -0.0105
C[N+](C)(C)CCCCCCNC(=O)[C@H]1C[C@H]2C(=O)NCC(=O)N2[C@H]1c1ccc(O)cc1 | -0.0973
O=C1OCC=C[C@H]2OC34C=CCN(Cc5ccccc5)C(=O)[C@H]3N(CCCCCCO)C(=O)[C@@H]4[C@@H]12 (stereo not given in full) | -0.191
COc1ccc(-c2nc(-c3ccccc3)c3c(c2C)CO[Si]3(C(C)C)C(C)C)cn1 | -0.087
COCCOC(=O)N1C(=O)[C@@]2(c3cc(C#CC4(O)CCCCCC4)ccc31)[C@H](c1ccc(O)cc1)N1[C@H](c3ccccc3)[C@H](c3ccccc3)OC(=O)[C@H]1[C@@H]2C(=O)NC[C@H](O)c1ccccc1 | -0.126
[N-]=[N+]=NCc1ccccc1C[C@@]1(C(=O)NCc2ccccc2)N=C(c2ccc(OCCCO)cc2)O[C@@H]1c1ccccc1N=[N+]=[N-] | 0.0075
[N-]=[N+]=NCc1ccccc1C[C@@]1(C(=O)N2CCOCC2)N=C(c2ccc(OCCCO)cc2)O[C@@H]1c1ccccc1 | 0.0654
COc1ccc(NC(=O)O[C@H]2[C@H](OC(=O)Nc3ccccc3)[C@H](OC(=O)Nc3ccccc3)[C@@H](OC)O[C@@H]2CO)cc1 | 0.338
COCCOC(=O)N1C(=O)[C@@]2(c3ccccc31)[C@H](C(=O)N1CCN(c3ncccn3)CC1)[C@H]1C(=O)O[C@H](c3ccccc3)[C@H](c3ccccc3)N1[C@@H]2c1ccc(O)cc1 | -0.0136
CCCCO[C@H]1C[C@H]2C(I)=C[C@@H]1C(=O)[C@]21CO1 | -0.0706
COc1ccc(CN(C2=CC[C@@]3(C(N)=O)C(=O)C(Cl)=C(Cl)C(=O)[C@@]3(C#N)C2)S(=O)(=O)c2ccc(Br)cc2)cc1 | -0.0657
CCCCN1CC=CC23O[C@@H]4/C=C\CCC(C)OC(=O)C4[C@H]2C(=O)N(C(CO)C(C)C)[C@@H]3C1=O (stereo not given in full) | -0.0976
[N-]=[N+]=NCc1ccccc1C[C@]1(C(N)=O)N=C(c2ccc(OCCCO)cc2)O[C@H]1c1ccccc1 | -0.0129
C=CCNC(=O)[C@H]1[C@@H]2C(=O)O[C@@H](c3ccccc3)[C@@H](c3ccccc3)N2[C@@H](c2ccc(O)cc2)[C@]12C(=O)Nc1ccc(C#CC3(O)CCCCCC3)cc12 | -0.0293
NCCCCCNC(=O)[C@@H]1C[C@@H]2C(=O)NCC(=O)N2[C@@H]1c1cccc(OCCO)c1 | 0.108
